# Laboratory results published in PubChem BioAssay (NCATS).
# “And” between values parts separate entries of the source, which are not always exact repeats. Identical values can stand only once. Records with an inconclusive call do not appear. Values without a mark were called inactive. The source made the active and inactive calls. The call rests on the fitted dose curve; in most records, active means well fitted curve in the direction sought with a large enough effect; inconclusive means small, poorly fitted or top-dose-only effect, or another doubt; inactive means no such curve, though single readings can be large; an effect the other way counts as inactive or inconclusive.
# Tests used:
# [1] = Viability qHTS for spleen associated tyrosine kinase inhibitor (SYKi) naive MV4-11 cells (AID 1963823); further: nearly all actives have a fitted effect of over 40% in size; further: potency means the concentration at half of the fitted maximal effect
# Procedure, shortened: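 qHTS, SYK inhibitor-naive MV4-11; 500 cells/well; 72 hr compound exposure, 37 C; CellTiter-Glo added, 10 min RT; luminescence read.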
# [2] = biological target: Cytochrome P450 3A7 (Homo sapiens) (UniProt P24462); test: Cytochrome P450 family 3 subfamily A member 7 (CYP3A7) small molecule antagonists: luciferase biochemical qHTS assay (AID 1963596); further: nearly all actives have a fitted effect of over 40% in size; further: potency means the concentration at half of the fitted maximal effect
# Sequence of Cytochrome P450 3A7 (Homo sapiens) (P24462 whole entry, looked up): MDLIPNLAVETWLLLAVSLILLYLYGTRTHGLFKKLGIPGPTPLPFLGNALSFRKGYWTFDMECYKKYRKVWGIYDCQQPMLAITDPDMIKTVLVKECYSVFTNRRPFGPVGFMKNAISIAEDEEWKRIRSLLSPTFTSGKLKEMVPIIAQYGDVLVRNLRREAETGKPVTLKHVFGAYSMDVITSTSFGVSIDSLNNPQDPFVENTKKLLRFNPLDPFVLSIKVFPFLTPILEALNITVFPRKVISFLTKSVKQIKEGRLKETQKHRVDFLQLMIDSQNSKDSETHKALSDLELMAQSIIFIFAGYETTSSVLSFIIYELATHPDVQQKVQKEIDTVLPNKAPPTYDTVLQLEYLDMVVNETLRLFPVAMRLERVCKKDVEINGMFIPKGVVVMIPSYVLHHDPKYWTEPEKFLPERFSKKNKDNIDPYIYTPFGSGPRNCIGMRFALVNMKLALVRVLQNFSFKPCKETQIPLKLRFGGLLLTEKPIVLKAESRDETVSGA
# Procedure, shortened: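 Luminescence read-out (relative luminescence units) after 20 min with detection reagent, which stops the reaction. Enzyme, proluciferin substrate and compound preincubated 10 min, RT; NADPH regeneration system then started 1 h reaction. Ketoconazole as positive control.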
# [3] = Cellular viability qHTS for adrenocortical cancer (ACC) cell line SW-13 (AID 1963989); details: SW-13 ACC cells viability, CellTiter-Glo, 48 h; activity (max response): active compounds read low;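 further: cells grown in serum-free medium with ITS supplement; on the % scale 0 is the no-effect control and ±100 the full control effect; nearly all actives have a fitted effect of over 65% in size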
# Procedure, shortened: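 48 h treatment, SW-13 in ITS/DMEM serum-free; doses up to 46 uM; readout CellTiter-Glo luminescence; curve fit four-parameter logistic.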
# [4] = Cellular viability qHTS for adrenocortical cancer (ACC) cell line NCI-H295R (AID 1963990); further: nearly all actives have a fitted effect of over 60% in size; further: potency means the concentration at half of the fitted maximal effect
# Procedure, shortened: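 Compound titrations (up to 46 uM final) are applied to NCI-H295R cultures for 48 h at 37C. Viable cell number is estimated by CellTiter-Glo signal, normalised to DMSO and doxorubicin controls.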
# [5] = Viability qHTS for spleen associated tyrosine kinase inhibitor (SYKi) drug resistant MV4-11 cells (AID 1963824); further: nearly all actives have a fitted effect of over 35% in size; further: potency means the concentration at half of the fitted maximal effect
# Procedure, shortened: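 CellTiter-Glo luminescence, read 10 min after reagent addition, reports viability after a 72 hr compound exposure. Cells are an MV4-11 line made resistant to SYK inhibition, seeded at 500 per well onto compound-containing plates.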
smiles,measurement,setting,value
CO[C@H]1C[C@H](O[C@H]2CC[C@]3(CO)[C@H]4CC[C@]5(C)[C@@H](C6=CC(=O)OC6)CC[C@]5(O)[C@@H]4CC[C@]3(O)C2)O[C@H](C)[C@H]1O,Potency,[1],0.1 µM (active)
Oc1ccccc1-c1ccccc1,Potency,[2],inactive
same,activity (max response),[3],-7.15%
same,Potency,[4],inactive
C=C1C2(C)CC3C(C)(O)C4=CC(=O)OC(C)(C)C4=CCC3(C)C13C(=O)OC(C)C3(O)C2=O (stereo not given),Potency,[1],inactive
CN1C(=O)[C@@H](Cc2c[nH]c3ccccc23)N=C(c2ccccc2F)c2ccccc21,Potency,[1],20.6 µM (active)
NC(=O)[C@@H](CC1CC1)[C@@H](CCC(F)(F)F)C(=O)N[C@H]1N=C(c2ccccc2)c2cccc(F)c2NC1=O,Potency,[2],inactive
same,activity (max response),[3],-14.1%
same,Potency,[4],inactive
O=C(O)Cc1ccccc1,Potency,[2],inactive
same,activity (max response),[3],-6.54%
same,Potency,[4],inactive
NC1=NC(=O)C(c2ccccc2)O1 (stereo not given),Potency,[2],inactive
same,Potency,[4],inactive
NNc1ccccc1,Potency,[1],inactive
CC(C)C1(OO)C=C2C(=O)CC3C(C)(C(=O)O)CCCC3(C)C2CC1 (stereo not given),Potency,[1],inactive
C[C@]12C/C(=C/O)C(=O)C[C@@H]1CC[C@@H]1[C@@H]2CC[C@@]2(C)[C@H]1CC[C@]2(C)O,Potency,[1],18.8 µM (active)
COC1C=CC23c4cc5c(cc4COC2(O)CN(C)C3C1)OCO5 (stereo not given),Potency,[1],inactive
O=S(=O)(c1ccc(Cl)cc1)c1ccc(Cl)cc1,Potency,[2],2020 nM (active)
same,Potency,[4],inactive
CN1Cc2c(ccc3c2OCO3)[C@@H]2[C@H]1c1cc3c(cc1C[C@@H]2O)OCO3,Potency,[1],3.21 µM (active)
Oc1c(Br)cc(Br)cc1Br,Potency,[2],inactive
same,activity (max response),[3],8.39%
same,Potency,[4],inactive
CN1CC[C@]23c4c5ccc(O)c4O[C@H]2[C@@H](O)CC[C@H]3[C@H]1C5,Potency,[2],inactive
same,activity (max response),[3],-1.35%
same,Potency,[4],inactive
O=[N+]([O-])c1ccc([As](=O)(O)O)cc1,Potency,[2],inactive
same,activity (max response),[3],4.1%
same,Potency,[4],inactive
COc1ccn(C)c(=O)c1C#N,Potency,[1],inactive
CC1CCCC(O)CCC/C=C/c2cc(O)cc(O)c2C(=O)O1 (stereo not given),Potency,[1],14.3 µM (active)
CN(C)C(=O)Oc1cc(OC(=O)N(C)C)cc(C(O)CNC(C)(C)C)c1 (stereo not given),Potency,[2],inactive
same,activity (max response),[3],-8.28%
same,Potency,[4],inactive
CC(=O)[O][Hg][c]1ccccc1,Potency,[2],977 nM (active)
same,Potency,[4],1460 nM (active)
C[C@H]1O[C@@H](O[C@H]2CC[C@]3(C=O)C4CC[C@]5(C)[C@@H](C6=CC(=O)OC6)CC[C@]5(O)[C@@H]4CC[C@]3(O)C2)C[C@@H](O)[C@@H]1O (stereo not given in full),Potency,[1],0.0563 µM (active)
C/C=C(/C)C1C=CC2CC(C)CC(C)C2C1/C(O)=C1\C(=O)NC(CC(C)(O)C(=O)O)C1=O (stereo not given),Potency,[1],inactive
C=C1C[C@@H]2[C@H](CC[C@]3(C)C(=O)CC[C@@H]23)[C@@]2(C)C=CC(=O)C=C12,Potency,[1],9.44 µM (active) and 14.8 µM (active)
CCN[C@@H](C)Cc1cccc(C(F)(F)F)c1,Potency,[2],inactive
same,activity (max response),[3],-3.94%
same,Potency,[4],inactive
CCCCCCC(C)(C)c1cc(O)c2c(c1)OC(C)(C)C1CC=C(CO)C[C@H]21 (stereo not given in full),Potency,[1],1.18 µM (active)
O=c1[nH]c2ccccc2n1C1CCNCC1,Potency,[2],inactive
same,activity (max response),[3],4.94%
same,Potency,[4],inactive
COc1ccc(CCNCc2ccc(OC)c3ccccc23)cc1,Potency,[1],9.2 µM (active)
CCCCC(CC)COC(=O)c1ccccc1C(=O)OCC(CC)CCCC (stereo not given),Potency,[2],inactive
same,activity (max response),[3],14%
same,Potency,[4],inactive
COC(=O)[C@@]12C(=O)C(C)C(=O)[C@]1(C)C(C)=C[C@H]1[C@]3(C=O)CC[C@H](OC(C)=O)C(C)(C)[C@H]3CC[C@@]12C (stereo not given in full),Potency,[1],inactive
CCCN1CCC[C@@H]2Cc3[nH]ncc3C[C@H]21,Potency,[2],inactive
same,activity (max response),[3],1.08%
same,Potency,[4],inactive
CC[C@H]1C2CC3[C@@H]4N(C)c5ccccc5[C@]45C[C@@H]([C@H]2[C@H]5O)N3[C@@H]1O,Potency,[1],inactive
CCN[C@@H](C)Cc1ccccc1,Potency,[2],inactive
same,activity (max response),[3],-5.58%
same,Potency,[4],inactive
O=c1n(Cl)c(=O)n(Cl)c(=O)n1Cl,Potency,[2],inactive
same,activity (max response),[3],8.14%
same,Potency,[4],inactive
C=C(C)[C@@]12O[C@@H]1[C@@]1(C)C(=C[C@H]2O)CC[C@@H](O)[C@@H]1C,Potency,[1],inactive
Nc1ccc([N+](=O)[O-])cc1,Potency,[2],inactive
same,Potency,[4],inactive
CCCC1CCCCN1 (stereo not given),Potency,[2],inactive
same,activity (max response),[3],12.1%
same,Potency,[4],inactive
COc1ccc(CN(C(=O)[C@@H](N)Cc2c(C)cc(C(N)=O)cc2C)[C@@H](C)c2ncc(-c3ccccc3)[nH]2)cc1C(=O)O,Potency,[1],inactive
same,Potency,[5],inactive
COC1C(O)C(OC2CCC3(C=O)C(CCC4C3CCC3(C)C(C5=CC(=O)OC5)CCC43O)C2)OC(C)C1OC1OC(CO)C(O)C(O)C1O (stereo not given),Potency,[1],0.153 µM (active)
same,Potency,[5],172 nM (active)
C=C1C(=O)O[C@@H]2[C@H]3C(=C)[C@@H](O)C[C@H]3C(=C)C[C@@H](O)[C@@H]12,Potency,[1],3.66 µM (active)
same,Potency,[5],3660 nM (active)
CC1=CC(=O)[C@@H](O)[C@@]2(C)C1C[C@H]1OC(=O)[C@H](O)[C@@]3(O)[C@@H](C)[C@@H](O)[C@H](O)C2[C@@]13C (stereo not given in full),Potency,[1],2.02 µM (active)
same,Potency,[5],1800 nM (active)
C/C=C(\C)C(=O)O[C@H]1CC2C(=C1C)[C@H]1OC(=O)[C@](C)(O)[C@]1(O)[C@H](OC(=O)CCC)C[C@@]2(C)OC(C)=O (stereo not given in full),Potency,[1],1.78 µM (active)
same,Potency,[5],563 nM (active)
CC[C@H]1/C=C\C=C/C[C@@H](C)[C@H](O)[C@@](C)(O)C(=O)[C@@H](C)[C@H](O)[C@@H](C)C(=O)[C@@H](C)[C@H](O)[C@@H](C)/C=C\C(=O)O[C@@H]2[C@H](C)[C@H](CC1)O[C@]1(CC[C@H](C)[C@H](C[C@@H](C)O)O1)[C@H]2C,Potency,[1],0.0092 µM (active)
same,Potency,[5],6.5 nM (active)
COC1CC(OC2CCC3(C)C(CCC4C3CCC3(C)C(C5=CC(=O)OC5)C(OC(C)=O)CC43O)C2)OC(C)C1OC1OC(CO)C(O)C(O)C1O (stereo not given),Potency,[1],0.769 µM (active)
same,Potency,[5],485 nM (active)
Nc1ccn(C[C@@H](CO)OCP(=O)(O)O)c(=O)n1,viability (% of control),[1],57.6% [at 9.25 µM]
same,"viability, % of control",[5],69.1% [at 9.25 µM]
C[C@@]1(CO)[C@H](O)CC[C@@]2(C)[C@H]1CC[C@H]1C[C@@H]3C[C@@]12CC[C@]3(O)CO,Potency,[1],1.01 µM (active)
same,Potency,[5],1010 nM (active)
CO[C@H]1[C@H](O)[C@H](O[C@H]2CC[C@]3(C)C4CC[C@]5(C)[C@H](C6=CC(=O)OC6)CC[C@]5(O)C4CC[C@@H]3C2)O[C@@H](C)[C@@H]1O (stereo not given in full),Potency,[1],0.0252 µM (active)
same,Potency,[5],11.2 nM (active)
C[C@]12CC[C@H](O[C@@H]3O[C@H](CO)[C@@H](O)[C@H](O)[C@H]3O[C@@H]3O[C@H](CO)[C@@H](O)[C@H](O)[C@H]3O)CC1=CC[C@@H]1[C@@H]2CC[C@]2(C)[C@@H](C3=CC(=O)OC3)CC[C@]12O,Potency,[1],6.11 µM (active)
same,Potency,[5],4320 nM (active)
COC1=CC(=O)O[C@@H](/C=C/c2ccccc2)C1,Potency,[1],inactive
same,Potency,[5],inactive
C[C@]12CC[C@H](O)C[C@H]1CC[C@@H]1[C@@H]2[C@H](O)C[C@]2(C)[C@@H](c3ccc(=O)oc3)CC[C@]12O,Potency,[1],0.0184 µM (active)
same,Potency,[5],14.6 nM (active)
CO/C1=C\C(C)=C\[C@@H](C)[C@@H](O)[C@@H](C)C/C(C)=C/C=C/[C@H](OC)[C@@H]([C@@H](C)[C@@H](O)[C@H](C)[C@@]2(O)C[C@@H](O)[C@H](C)[C@@H](C(C)C)O2)OC1=O,Potency,[1],0.0217 µM (active)
same,Potency,[5],17.2 nM (active)
COC1CC(OC2CCC3(C)C(=CCC4C3CCC3(C)C(C(C)OC5OC(COC6OC(CO)C(O)C(O)C6O)C(O)C(O)C5O)CCC43O)C2)OC(C)C1OC1OC(C)C(O)C(OC)C1O (stereo not given),viability (% of control),[1],91.8% [at 9.25 µM]
same,"viability, % of control",[5],87.9% [at 9.25 µM]
C=C1[C@@H](C)[C@H]2[C@H](Cc3ccccc3)NC(=O)[C@]23[C@H](OC(C)=O)/C=C/[C@](C)(O)C(=O)[C@@H](C)C/C=C/[C@H]3[C@@H]1O,Potency,[1],1.46 µM (active)
same,Potency,[5],731 nM (active)
C=CCN1CC[C@]23c4c5ccc(O)c4O[C@H]2[C@@H](O)CC[C@@]3(O)[C@H]1C5,Potency,[1],inactive
same,Potency,[5],inactive
C=C(CO)[C@@]12O[C@@H]1[C@@]1(C)C(=CC2=O)CC[C@@H](O)[C@@H]1C,Potency,[1],8.2 µM (active)
same,Potency,[5],5170 nM (active)
C/C=C(\C)C(=O)OC1CC2C(CC=C3CC(OC4CC(OC)C(OC5CC(OC)C(OC6OC(C)C(OC7OC(CO)C(O)C(O)C7O)C(OC)C6O)C(C)O5)C(C)O4)CCC32C)C2(O)CCC(C(C)=O)C12C (stereo not given),viability (% of control),[1],73.7% [at 9.25 µM]
same,"viability, % of control",[5],85.3% [at 9.25 µM]
O=C(OC[C@H]1O[C@@H](Oc2ccc(O)cc2CO)[C@H](O)[C@@H](O)[C@@H]1O)c1ccccc1,Potency,[1],inactive
same,Potency,[5],inactive
CC(=O)O[C@@H]1CC2C(C)(C)C(=O)C=C[C@]2(C)C2CC[C@]3(C)C(=CC(=O)O[C@H]3c3ccoc3)[C@@]21C (stereo not given in full),Potency,[1],11.6 µM (active)
same,Potency,[5],13000 nM (active)
CCN1C[C@]2(COC(=O)c3ccccc3N3C(=O)C[C@H](C)C3=O)CC[C@H](OC)[C@@]34[C@@H]5C[C@H]6[C@H](OC)[C@@H]5[C@](O)(C[C@@H]6OC)[C@](O)([C@@H](OC)[C@H]23)[C@@H]14,Potency,[1],inactive
same,Potency,[5],inactive
Cc1cccc(NC(=O)N[C@H]2CN(C)c3ccccc3C(c3ccccc3)=N2)c1,Potency,[1],25.9 µM (active)
same,Potency,[5],16400 nM (active)
CC1CCCC(O)CC(=O)Cc2cc(O)cc(O)c2C(=O)O1 (stereo not given),Potency,[1],inactive
same,Potency,[5],inactive
CC1=CC2OC3CC(O)[C@](C)([C@@]2(C)C(O)C1=O)[C@]31CO1 (stereo not given in full),Potency,[1],1.84 µM (active)
same,Potency,[5],1840 nM (active)
C[C@]12CCC(=O)C=C1CC[C@@H]1[C@@H]2[C@@H](O)C[C@]2(C)C(=O)CC[C@@H]12,Potency,[1],inactive
same,Potency,[5],inactive
